About 13,000 (27%) of roughly 48,000 compounds showed an effect of 50% or more. The list shows a part of the results.
test system: Wolbachia pipientis; assay: Anti-Wolbachia Cell-Based Screen; format: functional; parameters: scale not given: in the data most compounds retested in dose-response had high values; details: 5 µM

| SMILES | Percent Effect [%] |
| --- | --- |
| CC(C)=CCC/C(C)=C/CC(C)(C)CNCc1ccco1 | -15.73 |
| CCC1=N[C@@]2(CC[C@@H]3CN(S(=O)(=O)CC)C[C@@H]32)C(=O)N1CC(C)C | -13.66 |
| C=C(C)CN(c1cn[nH]c1)S(=O)(=O)c1cccc(C#N)c1 | -12.41 |
| O=C(CN1CCCCC1Cn1cccn1)NC1CCN(C2CC2)CC1 (centres undefined) | -1.641 |
| CCOC(=O)NCc1nn(CCN2CCCC2)c(=O)c2ccccc12 | 108 |
| CN(C)c1nccc(-c2cnc(N(C)C)[nH]c2=O)n1 | 117.9 |
| Cc1ccc2c(n1)N(C)CCN(C(=O)NC1CC1)C2.O=C(O)C(F)(F)F | 4.586 |
| CN(C)S(=O)(=O)N1CC[C@]2(O)CCN(CCCc3cccnc3)C[C@@H]2C1 | 99.63 |
| CNC(=O)C1CCCCN1C(=O)c1cn(CCOC)c2ccccc12 (centres undefined) | -5.579 |
| Cn1ccc(CN2CCC(Cc3ccccc3)CC2)cc1=O | 141.3 |
| Cc1cc(F)ccc1S(=O)(=O)NCc1cccc(C(=O)N2CCCC2)c1 | 0.7357 |
| CCC(CC)C(=O)NC1CCCc2nc(N3CCOCC3)ncc21 (centres undefined) | 97.19 |
| Fc1cccc(CCN(c2ccc3nnnn3n2)C2CC2)c1 | -14.94 |
| CCn1ncc(Br)c1CN(C)S(=O)(=O)c1ccc(C)cc1 | 6.609 |
| O=C1NCC(c2ccc(Cl)cc2)Cc2[nH]c(CCN3CCOCC3)nc21 (centres undefined) | 104.7 |
| O=C(NCc1ccc(-n2cncn2)nc1)N(CC1CCOC1)C1CC1 (centres undefined) | 4.835 |
| O=c1[nH]c2cc(S(=O)(=O)N3CCC(c4ccsc4)CC3)ccc2o1 | 12.73 |
| CCCOCC1CCN(C(=O)Cn2cccc(C(F)(F)F)c2=O)C1 (centres undefined) | -13.09 |
| Cc1ccc(CN2CCC[C@@H]3CN(C(=O)c4ccco4)C[C@@H]32)o1.O=C(O)C(F)(F)F | -0.1922 |
| COc1ccc(C2CCCN2C(=O)NCCNc2ncccn2)cc1 (centres undefined) | -12.53 |
| O=C(O)[C@]12CN(CC3CCC3)C[C@H]1CN(c1cnccn1)C2 | 5.69 |
| C=C(C)COc1ccccc1NC(=O)NC1CCOCC1 | -8.907 |
| O=C(Nc1ccc(-c2cnc(NCCO)nc2)cc1)[C@@H]1CCCCN1 | 129.4 |
| NC(=O)CCC1CCCN(c2ccnc3cc(F)ccc23)C1 (centres undefined) | 94.8 |
| Cc1ccc(=O)n(Cc2nc(C(C)OCC(C)C)no2)n1 (centres undefined) | -10.1 |

| SMILES | Percent Effect [%] |
| --- | --- |
| Cl.Cl.c1c(CN2CCCCC2)nc2n1CCNC2 | 4.844 |
| CC(C)Nc1nc(N2CCCC2)nc2c1CN(C)CC2 | 109 |
| CNc1nc(C(=O)N2C[C@H]3CC[C@@H]2CN(C2CCOCC2)C3)cs1 | -0.4329 |
| CCS(=O)(=O)N1CCC2(CN(c3cc(OC)ncn3)C2)C1 | -9.777 |
| COc1ccc(C2(c3nc(-c4cnn(C)c4)no3)CCOCC2)cc1 | -8.889 |
| CC(C)C(Sc1ccccc1)C(=O)N(C)Cc1nnc2n1CCC2 (centres undefined) | 14.25 |
| Cc1nc(CN2CCCC2Cn2cccn2)nc2ccccc12 (centres undefined) | 5.126 |
| CCCc1nnsc1C(=O)N1CCN(CC(C)O)CC1.Cl (centres undefined) | 3.712 |
| CN(C)c1ccc(CC2COCCN(Cc3nccn3C)C2)nn1 (centres undefined) | 107.3 |
| Cc1nc[nH]c1CN1CCC(C2CCN(CCc3ccccc3)C2)CC1 (centres undefined) | -8.62 |
| Cc1cnc(CN(C)CC2CCCN2c2cccnn2)cn1 (centres undefined) | -5.64 |
| CC(C)(C)C(=O)N1CCCC1c1ccc(C(=O)N2CCOCC2)s1 (centres undefined) | -16.89 |
| O=C(NCCNc1cnccn1)N1CC=C(c2ccccc2)CC1 | -24.03 |
| Cn1cc(NC(=O)N2CCC(NS(C)(=O)=O)CC2)ccc1=O | -4.185 |
| CCCS(=O)(=O)NCc1cccnc1OCC | -4.428 |
| O=C(O)C(F)(F)F.O=S(=O)(C1CC1)N1CCO[C@@H]2CC(COCc3cccnc3)C[C@H]21 (some centres undefined) | 111.9 |
| Cc1ncsc1C(=O)NC1CCN(Cc2ccc(C#N)cc2)CC1 | -12.71 |
| O=c1[nH]nc2c(S(=O)(=O)N3CCCCCC3)cccn12 | 159 |
| Cc1[nH]ncc1C(C)NCc1ccc(F)cc1 (centres undefined) | -5.411 |
| CC1CCN(CCNC(=O)C2CCN(C(=O)C3CC3)CC2)CC1 | 7.892 |
| CC(C)CCN1CCN(Cc2nc(C3CC3)no2)CC1 | -1.38 |
| Cc1csc(N2CCN(C(=O)CCNc3ncccn3)CC2)n1 | -3.8 |
| O=C(c1ccccn1)N1CCC(c2nccn2Cc2ccncc2)CC1 | 7.014 |
| Cc1nn(C)c2nc3c(c(C(=O)/N=c4\[nH]nc(C(C)C)s4)c12)CCC3 | 112.1 |
| Cc1ccc(S(=O)(=O)N(C)Cc2nccs2)cc1N(C)C | 7.403 |

| SMILES | Percent Effect [%] |
| --- | --- |
| c1cc(-c2ccc3c(c2)C2(CCNCC2)CC3)ccn1 | -17.91 |
| CC(=O)N1CCCC2(C1)CN(c1ncc(C)cn1)CCO2.O=C(O)C(F)(F)F (centres undefined) | -4.18 |
| COCCNC(=O)[C@H]1C[C@@H]2CCN(CCc3ccccc3)C[C@@H]2O1.O=C(O)C(F)(F)F | -51.54 |
| CS(=O)(=O)N1CCC(C(=O)NC(Cc2ccsc2)c2nccs2)CC1 (centres undefined) | -7.112 |
| CC(C)(C)OC(=O)N1CCCN1C(=O)c1cccc2cc[nH]c12 | -15.66 |
| COC(=O)c1ccc2ccn(CC3CCCCO3)c(=O)c2c1 (centres undefined) | -39.6 |
| CCOc1ccc(C#N)cc1NCc1cc(C)on1 | -2.452 |
| CCc1ncc2c(n1)CN(C(C(N)=O)c1ccccc1)CC2 (centres undefined) | -0.2058 |
| Cc1ccc(CN2C[C@H]3CN(C(=O)c4ccno4)CCN3C2=O)cc1 | -7.285 |
| CCOCC1CN(c2ncc(F)cn2)Cc2cn(CC)nc21 (centres undefined) | -1.494 |
| CCOC(=O)N1CCC(NC(=O)Nc2cccnc2OCC)CC1 | 102.8 |
| Cn1cnnc1CC1CCN(Cc2c(Cl)cncc2Cl)CC1 | -0.137 |
| N#Cc1ccc(N2CCCN(C(=O)CC3CCCO3)CC2)cc1 (centres undefined) | 5.693 |
| CCNC(c1ccc(Cl)cc1)c1cccnc1 (centres undefined) | 74.82 |
| Cn1c(CN2CCCc3cc(F)cc(F)c32)cc(=O)n(C)c1=O | 98.13 |
| O=C(O)CC(O)(CC(=O)O)C(=O)O.c1cnc2[nH]nc(C3CCN(Cc4ccsc4)CC3)c2c1 | 113.3 |
| CC(=O)N1CCCN(C(=O)NCCCN(C)S(C)(=O)=O)CC1 | -3.578 |
| CSCC(=O)N1CCN(CC(O)C(C)(C)C)CC1 (centres undefined) | -10.26 |
| N#CCCN(CC1CCOC1)S(=O)(=O)c1c(F)cccc1Cl (centres undefined) | 4.348 |
| O=C(NCc1nnc2ccccn12)N1CCc2sccc2C1 | -3.483 |
| CN(C)CCN1CCN(Cc2cccc(C#N)c2)Cc2cccnc21.O=C(O)C(F)(F)F.O=C(O)C(F)(F)F.O=C(O)C(F)(F)F | 101.9 |
| N#CCc1ccc(OCC(=O)NS(=O)(=O)c2ccc(Cl)s2)cc1 | -0.9374 |
| N#Cc1cccc(CN2CCN(C(=O)C3CCC3)[C@@H]3CS(=O)(=O)C[C@@H]32)c1 | 2.28 |
| CC(C)n1cnnc1CN(C)Cc1cnc(-c2ccccn2)nc1 | 11.81 |
| Cc1noc([C@@]23CCO[C@@H]2CCN(Cc2scnc2C)C3)n1.O=C(O)C(F)(F)F | 105.3 |

| SMILES | Percent Effect [%] |
| --- | --- |
| CC(C1CCN(Cc2cnn(C)c2C2CC2)CC1)N1CCN(C)CC1 (centres undefined) | -5.459 |
| CCN1CCN(C)C2(CCN(C(=O)CC(F)(F)F)CC2)C1=O | 118.4 |
| CC(C)N(C)Cc1cc(=O)n2c(n1)CN(C(=O)c1ccc[nH]1)CCC2 | 99.67 |
| COc1ccc(CNC[C@H]2COCc3nc4cccnc4n32)cn1 | 2.273 |
| CC(c1nc(C2CC2)no1)N1CCN(CCc2ccncc2)CC1 (centres undefined) | -3.98 |
| COCCN1C(=O)[C@H]2CC[C@@H]1CN(c1nccc(C3CCCC3)n1)C2 | -7.608 |
| COCC(NC(=O)NCc1cccc(C#N)c1)c1ccco1 (centres undefined) | -16.03 |
| Cc1n[nH]cc1CNCc1cccc(OCC(F)(F)F)c1.Cl | -11.93 |
| Cn1ccnc1CN1CCN(Cc2cc(C#N)ccc2F)CC1 | 0.8662 |
| COc1ccc2c(c1)CC(C1CCOCC1)N(C(=O)c1ccnn1C)C2 (centres undefined) | 146.4 |
| CS(=O)(=O)N1CC[C@]2(C[C@@H](OCC3CCC3)CO2)C1 | 0.0763 |
| Nc1nc(CN2CCCC(Cn3cncn3)C2)nc2ccccc12 (centres undefined) | -7.621 |
| Cc1nn(C)c(C)c1CC(C)NC(=O)NCc1ccn(C(C)C)n1 (centres undefined) | 14.28 |
| CN(CC1COc2ccccc2O1)C(=O)NCCCn1cncn1 (centres undefined) | -12.38 |
| Cc1n[nH]c(C)c1CCN(C)C(=O)C(c1cccnc1)N1CCOCC1 (centres undefined) | 1.239 |
| Cc1cccn2c(=O)cc(CN3CCCC3Cn3cccn3)nc12 (centres undefined) | 11.97 |
| CC(C)[C@@H]1CN(S(=O)(=O)Cc2ccccc2)C[C@H]1C(=O)O | 3.081 |
| COC(C)c1noc(CN(C)c2ncc(Br)cn2)n1 (centres undefined) | 13.56 |
| CN1CCCN(C(=O)c2cccc(S(=O)(=O)NCC3(C)COC3)c2)CC1 | -12.18 |
| CC(C)CCN1CC2(CCN(C(=O)C3(C)CC3)CC2)OC1=O | 1.386 |
| Fc1cccnc1N1CCC(NCc2cccc3cn[nH]c23)C1 (centres undefined) | 4.996 |
| Cc1nc2c(c(N3CCCOCC3)n1)CCN(c1nccs1)CC2 | 108.7 |
| Cc1cc(C2NC(=O)CN2Cc2ccc(Br)cc2)cc(C)c1O (centres undefined) | 98.83 |
| N#CCCCS(=O)(=O)NC1(c2cccc(Br)c2)CC1 | 115.6 |

— ChEMBL document CHEMBL3988442, “University of Dundee, Small-Polar-MMV Screening Library” (2021)
